PubChem BioAssay (Tox21)
Records with an inconclusive call do not appear. Calls of active or inactive are those of the source. Unless noted, calls follow the shape of the dose curve; as a rule, active = well fitted curve in the direction sought with a large enough effect in the repeat runs; inconclusive = weak or mixed curves; inactive = no such curve, though single readings can be large; an effect the other way counts as inactive or inconclusive.

What was measured:
[1] = qHTS assay to identify aromatase inhibitors - cell viability counter screen (AID 743084);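 also: cells stimulated with testosterone during compound exposure; nearly all actives have a fitted effect of over 55% in size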
[2] = biological target: Aryl hydrocarbon receptor (Homo sapiens) (UniProt P35869); experiment: qHTS assay to identify small molecule that activate the aryl hydrocarbon receptor (AhR) signaling pathway (AID 743085);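 also: HG2L7.5c1 human HepG2 liver cells with stably integrated DRE-driven firefly reporter; series mostly up to about 70 µM; nearly all actives have a fitted effect of over 15% in size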
Sequence of Aryl hydrocarbon receptor (Homo sapiens) (P35869 whole entry, looked up): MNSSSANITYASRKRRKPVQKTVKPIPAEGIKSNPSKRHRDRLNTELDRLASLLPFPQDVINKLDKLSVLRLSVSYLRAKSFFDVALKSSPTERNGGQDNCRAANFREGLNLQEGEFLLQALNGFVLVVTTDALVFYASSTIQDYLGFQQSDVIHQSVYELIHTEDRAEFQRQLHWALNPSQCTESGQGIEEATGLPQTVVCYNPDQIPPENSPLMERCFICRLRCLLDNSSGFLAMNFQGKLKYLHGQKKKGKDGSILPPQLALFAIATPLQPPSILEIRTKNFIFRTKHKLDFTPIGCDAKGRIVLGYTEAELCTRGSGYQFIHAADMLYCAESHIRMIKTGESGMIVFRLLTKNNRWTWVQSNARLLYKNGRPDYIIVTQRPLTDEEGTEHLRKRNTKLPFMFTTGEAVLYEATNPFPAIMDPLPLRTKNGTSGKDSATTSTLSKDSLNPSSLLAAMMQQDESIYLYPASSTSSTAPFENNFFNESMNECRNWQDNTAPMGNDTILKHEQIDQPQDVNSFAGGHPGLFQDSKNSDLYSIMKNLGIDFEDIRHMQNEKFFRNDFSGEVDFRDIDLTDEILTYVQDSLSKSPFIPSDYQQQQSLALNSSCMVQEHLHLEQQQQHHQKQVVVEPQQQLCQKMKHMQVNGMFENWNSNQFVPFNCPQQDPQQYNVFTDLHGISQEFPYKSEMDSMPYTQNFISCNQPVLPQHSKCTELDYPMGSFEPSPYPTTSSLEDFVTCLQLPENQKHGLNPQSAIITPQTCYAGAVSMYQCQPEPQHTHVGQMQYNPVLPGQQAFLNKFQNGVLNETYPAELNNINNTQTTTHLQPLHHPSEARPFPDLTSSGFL
Method in brief: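 Stably transfected human liver carcinoma cells (HG2L7.5c1; 20 DRE-firefly luciferase) were incubated 5 h, dosed, and kept 24 h at 37C. Agonism was scored from increased luciferase luminescence.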

[3] = qHTS assay to identify small molecule that activate the aryl hydrocarbon receptor (AhR) signaling pathway - cell viability counter screen (AID 743086);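 also: HepG2 liver cells carrying the AhR DRE luciferase reporter; series mostly up to about 70 µM; nearly all actives have a fitted effect of over 45% in size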
Method in brief: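 HepG2-AhR-luc (HG2L7.5c1) cells, 4000/well, treated 24 h at 37 C with compound; viability measured as CellTiter-Fluor fluorescence after 30 min in the same wells as the luciferase read.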

[4] = biological target: Peroxisome proliferator-activated receptor gamma (Homo sapiens) (UniProt P37231); experiment: qHTS assay to identify small molecule agonists of the peroxisome proliferator-activated receptor gamma (PPARg) signaling pathway (AID 743094; active = well fitted activation curve with a large enough effect in the signal ratio in the repeat runs, not every such curve was filed as active; the % refers to the signal ratio)
Sequence of Peroxisome proliferator-activated receptor gamma (Homo sapiens) (P37231 whole entry, looked up): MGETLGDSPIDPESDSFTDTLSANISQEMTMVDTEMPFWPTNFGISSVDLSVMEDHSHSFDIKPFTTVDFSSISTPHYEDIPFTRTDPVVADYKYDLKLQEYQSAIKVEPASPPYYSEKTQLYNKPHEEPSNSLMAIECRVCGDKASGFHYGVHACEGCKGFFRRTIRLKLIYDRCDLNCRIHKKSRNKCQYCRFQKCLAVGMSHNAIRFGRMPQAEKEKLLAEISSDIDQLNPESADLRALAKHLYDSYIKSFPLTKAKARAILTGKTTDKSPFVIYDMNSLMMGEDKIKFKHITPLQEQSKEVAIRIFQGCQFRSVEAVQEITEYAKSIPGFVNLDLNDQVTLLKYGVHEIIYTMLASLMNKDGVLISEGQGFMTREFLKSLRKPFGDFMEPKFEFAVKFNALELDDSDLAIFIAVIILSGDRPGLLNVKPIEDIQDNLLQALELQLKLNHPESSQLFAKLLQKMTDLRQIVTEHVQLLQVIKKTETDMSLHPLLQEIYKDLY
Method in brief: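 Following 5 h plating at 37C, PPARg-bla HEK293H cells receive compound or DMSO for 17 h; fluorescence intensity is recorded after LiveBLAzer B/G loading for 1 h at room temperature.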

[5] = biological target: Peroxisome proliferator-activated receptor gamma (Homo sapiens) (UniProt P37231); experiment: qHTS assay to identify small molecule antagonists of the peroxisome proliferator-activated receptor gamma (PPARg) signaling pathway (AID 743191; calls by dose curve; also: series mostly up to about 63 µM; nearly all actives have a fitted effect of over 30% in size)
Method in brief: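 GeneBLAzer PPARg UAS-bla HEK293H cells, 5 h post-plating, exposed to compounds 17 h at 37C. LiveBLAzer B/G FRET substrate added for 1 h at room temperature; beta-lactamase reporter read by fluorescence intensity.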

[6] = qHTS assay for small molecule agonists of the antioxidant response element (ARE) signaling pathway - cell viability counter screen (AID 743203; calls by dose curve; also: nearly all actives have a fitted effect of over 55% in size)
Method in brief: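 Compounds in DMSO were pinned onto ARE-bla HepG2 cells plated 5 hrs earlier at 2,000 cells/well. Sixteen hours later at 37C/5% CO2, CellTiter-Glo was added and luminescence measured after 30 min at room temperature.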

[7] = qHTS assay for small molecule activators of the heat shock response signaling pathway - cell viability counter screen (AID 743209); also: nearly all actives have a fitted effect of over 50% in size
Method in brief: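 Counter screen for cytotoxicity in HeLa HSE-bla reporter cells. Treatment was 5 h at 37 C; viability was detected by luminescent ATP assay (CellTiter-Glo) in the same wells as the beta-lactamase read.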

[8] = qHTS assay for small molecule activators of the heat shock response signaling pathway (AID 743210; active = well fitted activation curve with a large enough effect in the signal ratio in the repeat runs, with a control signal flat, not every such curve was filed as active; the % refers to the signal ratio;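 also: HeLa cells with beta-lactamase reporter driven by heat shock elements; series mostly up to about 63 µM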)
Method in brief: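 Quantitative high-throughput format using an engineered HeLa line in which heat shock response elements drive beta-lactamase; after 5 h with compound, cells received a B/G FRET substrate and fluorescence was read.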

[9] = qHTS assay to identify small molecule agonists of the peroxisome proliferator-activated receptor delta (PPARd) signaling pathway - cell viability counter screen (AID 743211); also: nearly all actives have a fitted effect of over 55% in size
Method in brief: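 In the same wells used for beta-lactamase reporter measurement, cytotoxicity is scored by CellTiter-Glo. HEK293H PPARd-bla cells receive compound for 17 h at 37C following a 5 h settling period.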

[10] = biological target: Peroxisome proliferator-activated receptor delta (Homo sapiens) (UniProt Q03181); experiment: qHTS assay to identify small molecule agonists of the peroxisome proliferator-activated receptor delta (PPARd) signaling pathway (AID 743212; calls by dose curve)
Sequence of Peroxisome proliferator-activated receptor delta (Homo sapiens) (Q03181 whole entry, looked up): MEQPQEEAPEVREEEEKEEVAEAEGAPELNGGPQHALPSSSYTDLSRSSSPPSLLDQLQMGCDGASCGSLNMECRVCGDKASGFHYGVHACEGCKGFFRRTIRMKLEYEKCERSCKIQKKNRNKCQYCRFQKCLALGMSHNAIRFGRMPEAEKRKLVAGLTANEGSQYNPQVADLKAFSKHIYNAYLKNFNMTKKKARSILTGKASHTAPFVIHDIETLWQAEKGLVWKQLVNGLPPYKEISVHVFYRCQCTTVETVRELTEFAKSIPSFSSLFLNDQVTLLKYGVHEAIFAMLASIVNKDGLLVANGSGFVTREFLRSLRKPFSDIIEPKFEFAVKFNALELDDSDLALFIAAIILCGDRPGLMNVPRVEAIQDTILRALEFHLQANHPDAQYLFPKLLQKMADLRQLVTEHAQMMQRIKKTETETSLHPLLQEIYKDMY
Method in brief: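 Quantitative high-throughput agonist screen in a HEK293H beta-lactamase reporter line under UAS control. Compounds in DMSO, at 37 C. Fluorescence read after 2 h with FRET substrate at room temperature.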

[11] = qHTS assay to identify small molecule antagonists of the peroxisome proliferator-activated receptor delta (PPARd) signaling pathway - cell viability counter screen (AID 743213); also: nearly all actives have a fitted effect of over 50% in size
Method in brief: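 HEK293H PPARd UAS-bla cells, 5 h pre-incubation, compound + L165041 300 nM final, 17 h 37 C; B/G FRET substrate 2 h RT; then CellTiter-Glo 30 min RT, luminescence.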

[12] = biological target: Peroxisome proliferator-activated receptor delta (Homo sapiens) (UniProt Q03181); experiment: qHTS assay to identify small molecule antagonists of the peroxisome proliferator-activated receptor delta (PPARd) signaling pathway (AID 743215; active = well fitted inhibition curve with a large enough effect in the signal ratio in the repeat runs, not every such curve was filed as active; the % refers to the signal ratio;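 also: cells stimulated with agonist L165041 at 300 nM final during compound exposure; series mostly up to about 62 µM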)
Method in brief: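 With L165041 present at 300 nM final, compounds were incubated 17 h at 37 C on PPARd UAS-bla HEK293H cells. A FRET-based beta-lactamase substrate was then applied for 2 h at room temperature and fluorescence intensity recorded.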

[13] = qHTS assay to identify small molecule agonists of the farnesoid-X-receptor (FXR) signaling pathway - cell viability counter screen (AID 743218); also: nearly all actives have a fitted effect of over 45% in size
Method in brief: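 After 16 h at 37 C with test compounds, FXR-bla HEK 293T cells were given LiveBLAzer B/G substrate for 2 h at RT and then CellTiter-Glo; luminescence was taken after 30 min.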

[14] = biological target: Vitamin D3 receptor (Homo sapiens) (UniProt P11473); experiment: qHTS assay to identify small molecule agonists of the vitamin D receptor (VDR) signaling pathway (AID 743222; calls by dose curve)
Sequence of Vitamin D3 receptor (Homo sapiens) (P11473 whole entry, looked up): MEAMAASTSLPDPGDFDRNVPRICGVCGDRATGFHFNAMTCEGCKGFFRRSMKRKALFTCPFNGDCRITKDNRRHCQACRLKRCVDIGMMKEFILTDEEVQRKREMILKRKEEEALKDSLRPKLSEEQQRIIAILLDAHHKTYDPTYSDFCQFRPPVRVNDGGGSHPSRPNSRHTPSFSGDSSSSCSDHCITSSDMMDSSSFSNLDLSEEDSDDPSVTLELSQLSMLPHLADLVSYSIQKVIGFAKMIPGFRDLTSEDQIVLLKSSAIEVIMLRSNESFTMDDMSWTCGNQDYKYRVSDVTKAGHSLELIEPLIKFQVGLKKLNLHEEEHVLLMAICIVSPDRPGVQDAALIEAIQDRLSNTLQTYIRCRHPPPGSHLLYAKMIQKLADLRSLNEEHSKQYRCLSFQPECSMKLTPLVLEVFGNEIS
Method in brief: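 VDR-bla cells were seeded, left 4 h, treated with compounds in DMSO for 16 h, incubated 2 h at RT with B/G FRET substrate, and read for fluorescence.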

[15] = biological target: Vitamin D3 receptor (Homo sapiens) (UniProt P11473); experiment: qHTS assay to identify small molecule antagonists of the vitamin D receptor (VDR) signaling pathway (AID 743223; active = well fitted inhibition curve with a large enough effect in the signal ratio in the repeat runs, not every such curve was filed as active; the % refers to the signal ratio)
Method in brief: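 Inhibition of agonist-driven VDR signalling is scored in VDR-bla cells: 3 nM final 1alpha,25-dihydroxyvitamin D3 plus compound, 16 h at 37C, then beta-lactamase detection by FRET substrate fluorescence after 2 h.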

[16] = qHTS assay to identify small molecule antagonists of the peroxisome proliferator-activated receptor gamma (PPARg) signaling pathway - cell viability counter screen (AID 743194); also: nearly all actives have a fitted effect of over 55% in size
Method in brief: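 Cytotoxicity counter screen in PPARg-bla HEK293H cells, same wells as reporter assay. Compounds plus 50 nM rosiglitazone (final) for 17 h at 37 C, then viability read by CellTiter-Glo luminescence.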

[17] = qHTS assay to identify small molecule antagonists of the farnesoid-X-receptor (FXR) signaling pathway - cell viability counter screen (AID 743221; active = well fitted cell-killing curve with a large enough effect in the repeat runs, not every such curve was filed as active; also: nearly all actives have a fitted effect of over 50% in size)
Method in brief: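 Here viability was scored by luminescence after CellTiter-Glo addition to wells already read for beta-lactamase. Prior treatment: compound plus CDCA (50 uM final), 16 h, 37 C, HEK 293T FXR-bla cells.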

[18] = qHTS assay for small molecule agonists of the antioxidant response element (ARE) signaling pathway (AID 743202; active = well fitted activation curve with a large enough effect in the signal ratio in the repeat runs, not every such curve was filed as active; the % refers to the signal ratio)
Method in brief: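 Agonist mode reporter screen: HepG2 cells with ARE-controlled beta-lactamase are incubated with test compounds for 16 h at 37 C, and beta-lactamase activity is measured as fluorescence of cleaved B/G FRET substrate.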

[19] = biological target: Bile acid receptor (Homo sapiens) (UniProt Q96RI1); experiment: qHTS assay to identify small molecule agonists of the farnesoid-X-receptor (FXR) signaling pathway (AID 743220; active = well fitted activation curve with a large enough effect in the signal ratio in the repeat runs, not every such curve was filed as active; the % refers to the signal ratio)
Sequence of Bile acid receptor (Homo sapiens) (Q96RI1 whole entry, looked up): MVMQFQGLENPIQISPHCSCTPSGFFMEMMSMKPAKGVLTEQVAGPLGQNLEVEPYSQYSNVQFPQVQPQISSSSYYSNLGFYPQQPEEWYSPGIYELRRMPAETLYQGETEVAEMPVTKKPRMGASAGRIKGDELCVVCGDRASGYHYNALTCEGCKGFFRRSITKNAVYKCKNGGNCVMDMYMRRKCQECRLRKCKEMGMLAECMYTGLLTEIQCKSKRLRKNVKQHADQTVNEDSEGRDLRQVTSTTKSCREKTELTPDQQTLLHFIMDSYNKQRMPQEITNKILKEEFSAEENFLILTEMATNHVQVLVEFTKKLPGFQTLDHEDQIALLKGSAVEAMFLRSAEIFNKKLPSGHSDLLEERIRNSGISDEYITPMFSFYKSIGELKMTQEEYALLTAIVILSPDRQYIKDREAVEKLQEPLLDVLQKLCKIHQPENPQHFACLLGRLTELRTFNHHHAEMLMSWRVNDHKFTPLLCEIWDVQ
Method in brief: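 Beta-lactamase reporter under UAS control in GeneBLAzer FXR HEK 293T cells (5000/well) measured with LiveBLAzer FRET substrate after 2 h at room temperature. Compound exposure lasted 16 h at 37C.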

[20] = biological target: Bile acid receptor (Homo sapiens) (UniProt Q96RI1); experiment: qHTS assay to identify small molecule antagonists of the farnesoid-X-receptor (FXR) signaling pathway (AID 743217; active = well fitted inhibition curve with a large enough effect in the signal ratio in the repeat runs, not every such curve was filed as active; the % refers to the signal ratio)
Method in brief: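 In this cell-based antagonist screen, inhibition of CDCA-driven (50 uM final) UAS-beta-lactamase expression in HEK 293T cells was measured by FRET fluorescence following 16 h compound exposure at 37 °C.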
% is scaled to controls: 0 for no effect and ±100 for the full control effect.

Oc1cc(O)c2c(c1)O[C@H](c1ccc(O)c(O)c1)[C@H](O)C2
inactive: Potency [1] | Potency [2] | Potency [3] | outcome [4] | outcome [5] | outcome [6] | outcome [7] | outcome [8] | Potency [9] | outcome [10] | Potency [11] | outcome [12] | outcome [13] | outcome [14] | outcome [15]

CC(C)N1C(=O)c2ccccc2C1=O
inactive: Potency [1] | Potency [2] | Potency [3] | outcome [4] | outcome [5] | Potency [16] | outcome [6] | Potency [9] | outcome [10] | Potency [11] | outcome [12] | Potency [17] | outcome [14]

C=CC(=O)N1CCOCC1
inactive: Potency [1] | Potency [2] | Potency [3] | outcome [4] | outcome [5] | Potency [16] | Potency [18] | outcome [6] | outcome [7] | outcome [8] | Potency [9] | outcome [10] | Potency [11] | outcome [12] | outcome [13] | outcome [19] | Potency [17] | outcome [14]

NC(N)=NS(=O)(=O)c1ccc(N)cc1
inactive: Potency [1] | Potency [2] | Potency [3] | outcome [4] | outcome [5] | Potency [18] | outcome [6] | outcome [7] | Potency [9] | Potency [11] | outcome [12] | outcome [20] | outcome [13]

CC1CCN(CCCC(=O)c2ccc(F)cc2)CC1
inactive: Potency [1] | Potency [2] | Potency [3] | outcome [4] | outcome [5] | Potency [18] | outcome [6] | outcome [7] | outcome [8] | Potency [9] | Potency [11] | outcome [13] | Potency [17]

FC(F)(F)C(F)(F)C(F)(F)C(F)(F)C(F)(F)C(F)(F)C(F)(F)C(F)(F)C(F)(F)C(F)(F)F
inactive: activity change, negative = cytotoxicity [1] 5.22% [at 8.47 µM] | activation [2] 0.197% [at 8.47 µM] | viability change, negative = cytotoxic [3] 24.8% [at 8.47 µM] | activation [4] -0.797% [at 7.08 µM] | activity change, negative = cytotoxicity [16] 1.8% [at 5.95 µM] | activation [18] 0.659% [at 8.36 µM] | viability change, negative = cytotoxic [6] 0.46% [at 8.36 µM] | activation [8] 2.05% [at 5.95 µM] | activity change, negative = cytotoxicity [9] 5.8% [at 5.95 µM] | viability change, negative = cytotoxic [11] -11.7% [at 6.26 µM] | viability change, negative = cytotoxic [13] 1.72% [at 5.95 µM] | activity change, negative = cytotoxicity [17] 9.95% [at 5.95 µM] | activation [14] 0.833% [at 6.01 µM] | activity change, negative = inhibition [15] -8.47% [at 6.95 µM]

CCCCCCC(=O)OCC
inactive: Potency [1] | Potency [2] | Potency [3] | outcome [4] | Potency [16] | outcome [6] | outcome [7] | outcome [8] | Potency [9] | Potency [11] | outcome [12] | outcome [13] | Potency [17] | outcome [14] | outcome [15]

COc1ccc(COC=O)cc1
inactive: Potency [1] | Potency [2] | Potency [3] | outcome [4] | Potency [16] | Potency [18] | outcome [6] | outcome [7] | Potency [9] | outcome [10] | Potency [11] | outcome [12] | outcome [20] | outcome [13] | outcome [19] | Potency [17]

Cc1onc(-c2ccccc2)c1-c1ccc(S(N)(=O)=O)cc1
inactive: Potency [1] | Potency [2] | Potency [3] | outcome [4] | Potency [16] | Potency [18] | outcome [6] | outcome [8] | Potency [9] | outcome [10] | Potency [11] | outcome [12] | outcome [13] | outcome [14]

C=C[Si](OC)(OC)OC
inactive: Potency [1] | Potency [2] | Potency [3] | outcome [4] | Potency [16] | Potency [18] | outcome [6] | outcome [7] | outcome [8] | Potency [9] | outcome [10] | Potency [11] | outcome [12] | outcome [13] | Potency [17] | outcome [14] | outcome [15]

CC(C)c1cccc(O)c1
inactive: Potency [1] | Potency [2] | Potency [3] | outcome [4] | Potency [16] | outcome [6] | Potency [9] | outcome [10] | Potency [11] | outcome [12] | outcome [13] | outcome [14]

C=C(C)C1CC=C(C)C(O)C1 (centres undefined)
inactive: Potency [1] | Potency [2] | Potency [3] | outcome [4] | Potency [16] | Potency [18] | outcome [6] | outcome [7] | Potency [9] | outcome [10] | Potency [11] | outcome [12] | outcome [13] | Potency [17]

NCCN1CCNC1=O
inactive: Potency [1] | Potency [2] | Potency [3] | outcome [4] | Potency [16] | Potency [18] | outcome [6] | outcome [7] | outcome [8] | Potency [9] | outcome [10] | outcome [12] | outcome [13] | outcome [14]

CCCCCCCCCCCCCCCCCCOCC(O)CO (centres undefined)
inactive: Potency [1] | Potency [2] | Potency [3] | outcome [4] | Potency [16] | Potency [18] | outcome [6] | outcome [7] | outcome [8] | Potency [9] | outcome [10] | Potency [11] | outcome [12] | outcome [13] | Potency [17] | outcome [15]

NS(=O)(=O)c1cc2c(cc1Cl)NC(CSCc1ccccc1)=NS2(=O)=O
inactive: Potency [1] | Potency [2] | Potency [3] | outcome [4] | Potency [16] | outcome [6] | outcome [7] | outcome [8] | Potency [9] | outcome [10] | Potency [11] | outcome [12] | outcome [20] | outcome [13] | Potency [17] | outcome [14] | outcome [15]

CCCCCC[C@@H](CCC)C(=O)O
inactive: Potency [1] | Potency [2] | Potency [3] | outcome [4] | Potency [16] | Potency [18] | outcome [6] | outcome [7] | outcome [8] | Potency [9] | Potency [11] | outcome [13] | Potency [17] | outcome [14]

CC1=CCC2C(C1)C2(C)C (centres undefined)
inactive: Potency [1] | Potency [2] | Potency [3] | outcome [4] | Potency [16] | outcome [6] | outcome [7] | Potency [9] | outcome [10] | Potency [11] | outcome [20] | outcome [13] | outcome [19] | outcome [14]
